# The campaign covered roughly 2,200 compounds. About 530 (24%) were called active.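 How the source made its calls: active means inhibition above a set limit at one or more concentrations of the dose series; inactive means inhibition under that limit at every dose.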 A selection follows. Results with a measured potency or affinity are listed apart.
# Assay: nmpC-GFP reporter counter-screen in S. Typhimurium, dose response, counter-screen for PhoP regulon inhibitor project, Salmonella Typhimurium, GFP fluorescence (AID 2401);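 further: S. typhimurium with Mg-insensitive nmpC-GFP reporter grown at 10 µM Mg2+; drop in reporter fluorescence reflects general culture growth inhibition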
# Conditions: 4 h; series mostly up to 150 µM
row,SMILES,outcome
1,O=C(Nc1ccccc1)Oc1ccc[nH]c1=O,inactive
2,Cc1ccc(N)cc1-n1c(C)ccc1C,inactive
3,O=C(CC(NS(=O)(=O)c1ccc(Cl)cc1)c1ccco1)N1CCc2ccccc21 (stereo not given),inactive
4,CC1CCN(C(=O)c2ccc3c(c2NCCO)C(=O)c2ccccc2C3=O)CC1,inactive
5,CC(=O)Cn1cnc2sc(-c3ccccc3)cc2c1=O,inactive
6,COCCn1cc(C(=O)N2CCC(C)CC2)c2c3ccccc3n(C)c2c1=O,inactive
7,Oc1ccccc1-c1nc(/C=C/c2ccccc2)nn1-c1ccccc1,inactive
8,Cc1ccc(Cn2cnc3ccccc32)cc1,inactive
9,COc1cc(NC(=O)Nc2cccc(Cl)c2)c(OC)cc1NC(=O)CN1CCCCC1,inactive
10,O=C(NCCCc1ccccc1)Nc1cccc(Cl)c1,inactive
11,CCCOc1ccc(C(=O)C(CCC(CNCC)C(=O)c2ccc(OCCC)cc2)CNCC)cc1 (stereo not given),inactive
12,CCOC(=O)c1ccc2c(c1)C(=O)N(C1CCCCC1)C2=O,inactive
13,O=C1c2ccccc2C(=O)N1CCc1csc(-c2cccc(Cl)c2)n1,inactive
14,CC(=O)c1ccc(NC(=S)NC(NC(=O)c2ccco2)C(Cl)(Cl)Cl)cc1 (stereo not given),inactive
15,O=[N+]([O-])c1cccc(CN(CCO)Cc2ccccc2)c1,inactive
16,Nc1nc(CSc2nc3ccccc3[nH]2)nc(N2CCOCC2)n1,inactive
17,COC(=O)c1ccc(C(=O)OC)c(NC(=O)COc2ccccc2OC)c1,inactive
18,CCN(CC)c1ccc(S(=O)(=O)Nc2cc(Cl)ccc2Cl)cc1NC(=S)NC(=O)C1CCCC1,inactive
19,O=C1/C(=C/c2ccccc2)NC(=S)N1C(c1ccccc1)c1ccccc1,inactive
20,CCN(CC)S(=O)(=O)c1cccc(NC(=O)Nc2cccc(C(F)(F)F)c2)c1,inactive
21,Fc1cc(Br)ccc1NC(=S)Nc1ccccc1,inactive
22,Nc1ccc2c(c1)C(=O)N(CC1CCCO1)C2=O (stereo not given),inactive
23,Cc1cccc(C(=O)O/N=C2\CCSc3ccc(C)cc32)c1,inactive
24,CCOC(=O)c1cnc2ccc(OC)cc2c1Nc1ccc2c(c1)OCCO2,inactive
25,COc1cccc(/C=N/n2c(C)nc3ccccc3c2=O)c1O,inactive

row,SMILES,outcome
1,Cc1cccc(C)c1OCC(=O)Nn1c(COc2ccccc2)nc2ccccc2c1=O,inactive
2,COc1ccccc1-n1c(SCc2cc(=O)oc3cc(O)ccc23)nc2ccccc2c1=O,inactive
3,Cn1c(COc2ccccc2)nnc1SCc1nc2ccccc2[nH]1,inactive
4,Nc1nc2ccccc2n1/N=C/c1ccc(-c2ccccc2)o1,inactive
5,O=C(Nc1ccc2snnc2c1)Nc1cccc2ccccc12,inactive
6,CCOC(=O)C1=C(C)NC(SCc2cc(=O)[nH][nH]2)=C(C#N)C1c1cccs1 (stereo not given),inactive
7,COc1ccc(C2CC(c3ccccc3)=NN2C(=O)COC(=O)c2cccnc2)cc1 (stereo not given),inactive
8,O=C(CN1C(=O)COc2ccccc21)Nc1ccc(F)cc1,inactive
9,Brc1ccc2nc3c(n2c1)CCCC3,inactive
10,CCCCn1c(NCCO)nc2ccccc21,inactive
11,CCCCn1c(=N)n(CC(=O)C(C)(C)C)c2ccccc21,inactive
12,Cc1ccc(O)c(-c2cc(-c3ccccc3C)[nH]n2)c1,inactive
13,COC(=O)c1c(C)[nH]c(C(C)=O)c1C,inactive
14,CCN(CC(=O)Nc1ccc(N2CCOCC2)cc1)Cc1nc2ccccc2c(=O)[nH]1,inactive
15,O=C(Cn1nc(Cl)nc1Cl)c1ccc2c(c1)OCCO2,inactive
16,COc1ccc(Nc2ccc3c(c2)=NC2(CCCCC2)[N+]=3[O-])cc1,inactive
17,CCOC(=O)N1CCN(C(=O)C(NC(=O)c2ccc(CC)cc2)C(C)C)CC1 (stereo not given),inactive
18,CC(C)CCNC(=O)C(c1ccco1)N(Cc1ccc(F)cc1)C(=O)c1snc(C(N)=O)c1N (stereo not given),inactive
19,O=C1c2ccccc2-c2onc3ccc(NCc4ccco4)c1c23,inactive
20,CCOC(=O)c1c(C)[nH]c(C)c1C(=O)COC(=O)/C=C/c1cccc(F)c1,inactive
21,COC(=O)c1ccccc1NC(=O)CS(=O)(=O)Cc1nc(-c2ccc(C)cc2)oc1C,inactive
22,Cc1ccc(CNC(=O)c2cccc(S(C)(=O)=O)c2)cc1,inactive
23,CCOC(=O)CC(=O)CSc1nc2c(c(C)c1C#N)CCC2,inactive
24,CCn1c(SCc2nc3scc(-c4ccccc4)c3c(=O)[nH]2)nnc1-c1cccs1,inactive
25,CN1c2ccccc2C(C)(C)[C@]12C=Cc1cc(O)ccc1O2,inactive
